High-throughput results as filed in PubChem.
A selection: hits, their analogues and other compounds. The true share with any hit is near 1.6%.
KCNQ2 block – rat KCNQ2 potassium channel inhibitors, primary screen, cell-based, CHO-K1, FluxOR thallium flux, B-score | Potassium voltage-gated channel subfamily KQT member 2 (Rattus norvegicus), O88943 | 20 min; stronger effect = lower value | B-score at 10 µM | 1.1% of 310,000 active | AID 2156, 2009;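 active = fluorescence ratio B-score at most minus 3 library SDs, with starting brightness B-score within 2 library SDs, cut at about -5.5 in these data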
KCNQ2 enhance – potentiators of rat KCNQ2 potassium channel. 0.54% of 310,000 active. AID 2239, 2010. CHO-K1 KCNQ2, FluxOR thallium flux fluorescence; stronger effect = higher value. B-score at 10 µM. Potassium voltage-gated channel subfamily KQT member 2 (Rattus norvegicus), O88943;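 active = fluorescence ratio B-score at least 3 SD of library B-scores, with initial fluorescence B-score within 3 of them, cut at about 5.3 in these data; same plate scores as AID 2156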;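 also: B-score of peak minus minimum over baseline fluorescence ratio after K+ and Tl+ stimulus; positive B-score means potentiation of KCNQ2 with more thallium influx and brighter signal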
KCNQ2 inh conf – rat KCNQ2 potassium channel inhibitors, confirmation, cell-based, thallium flux | shares compounds with KCNQ2 block | KCNQ2-expressing cells, inhibition; stronger effect = lower value | activity change, negative = inhibition, % at 10 µM | 57% of 1,000 active | AID 493025, 2011;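 also: 0% = vehicle wells and values are ratio percent relative to vehicle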
KCNQ1 spec – human KCNQ1 channel inhibition, counter-screen for KCNQ2 inhibitor project, cell-based, FluxOR thallium flux; shares compounds with KCNQ2 block; KCNQ1-expressing cells, FluxOR thallium flux fluorescence; stronger effect = lower value; activity change, negative = inhibition, % at 10 µM; 15% of 1,000 active; AID 493026, 2011;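 active = activity change at least 3 SD of negative controls below their mean in both duplicate wells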;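 also: CHO cells stably transfected with KCNQ1 and depolarized by potassium stimulus; peak minus minimum fluorescence over baseline after thallium addition; 0% = vehicle negative control and -100% = blank without thallium stimulus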
Target sequence (P51787 whole entry, looked up): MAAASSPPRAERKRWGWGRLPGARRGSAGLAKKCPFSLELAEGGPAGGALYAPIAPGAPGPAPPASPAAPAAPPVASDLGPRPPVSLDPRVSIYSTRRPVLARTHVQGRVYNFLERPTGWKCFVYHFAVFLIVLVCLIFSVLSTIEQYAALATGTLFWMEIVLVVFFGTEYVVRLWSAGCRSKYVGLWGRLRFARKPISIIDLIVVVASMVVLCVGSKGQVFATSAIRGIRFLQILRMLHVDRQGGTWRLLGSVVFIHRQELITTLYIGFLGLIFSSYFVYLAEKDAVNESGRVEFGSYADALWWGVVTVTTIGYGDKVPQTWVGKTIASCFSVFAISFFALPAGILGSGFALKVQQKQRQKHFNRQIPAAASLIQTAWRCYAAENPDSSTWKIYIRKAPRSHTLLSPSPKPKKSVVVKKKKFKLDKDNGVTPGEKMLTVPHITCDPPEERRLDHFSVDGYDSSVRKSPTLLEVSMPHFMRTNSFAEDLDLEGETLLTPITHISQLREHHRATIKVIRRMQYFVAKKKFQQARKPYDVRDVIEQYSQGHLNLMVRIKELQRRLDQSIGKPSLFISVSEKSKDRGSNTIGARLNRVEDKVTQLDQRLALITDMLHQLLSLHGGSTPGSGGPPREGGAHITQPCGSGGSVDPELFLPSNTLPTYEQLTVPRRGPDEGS
CHO Tl ctr – thallium flux change in parental CHO cells, counter-screen for KCNQ2 inhibitor project; activity change, % at 10 µM; AID 493029, 2011; 14% of 1,000 active; shares compounds with KCNQ2 block; stronger effect = lower value;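 also: 0% = vehicle negative controls with stimulus buffer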
KCNQ2 patch conf – rat KCNQ2 channel inhibitors, confirmation, cell-based, automated patch clamp, single concentration; AID 588531, 2011; 49% of 550 active; calls only at 10 µM; KCNQ2-expressing cells, automated patch clamp current; shares compounds with KCNQ2 block
Kir21 confirm – mouse Kir2.1 channel blockers, retest, confirmation, cell-based, FluxOR thallium flux, duplicate; shares compounds with KCNQ2 enhance; Kir2.1-expressing cells, FluxOR thallium flux fluorescence; stronger effect = lower value; Tl flux remaining, % of negative control (stronger effect = lower value), % at 10 µM; 41% of 2,300 active; AID 2032, 2009;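 active = Primary-screen hit whose thallium flux fell at least 3 control SD below untreated wells in both duplicates, with normal baseline fluorescence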;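 also: 0% = blank wells without stimulus and 100% = stimulated no-compound controls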
HEK293 ctr – alters thallium flux in parental HEK293 cells, Kir2.1 counter-screen; shares compounds with KCNQ2 enhance; FluxOR thallium flux fluorescence; 0% = unstimulated blank wells; FluxOR signal as % of negative control (100 = no effect), % at 10 µM; 19% of 2,300 active;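 active = dye signal at least 3 control SD above or below untreated wells in both duplicates, raw fluorescence within 3, either direction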;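 also: percent is based on the flux ratio of peak minus minimum fluorescence over baseline F0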
* marks the source's active call; other numbers are inactive results; i = inactive; . = no result given; + = active, no number. Unless noted, no rule for the calls is given here.

SMILES	KCNQ2 block	KCNQ2 enhance	KCNQ2 inh conf	KCNQ1 spec	CHO Tl ctr	others
N#CC(C#N)=NNc1ccc(-n2ccc(C(F)(F)F)n2)cc1	i	4.8	.	.	.	Kir21 confirm=60%*;HEK293 ctr=73%*
Cn1c(O)c(Cc2ccc(OCc3ccccc3)cc2)c(=O)n(C)c1=O	i	0.99	.	.	.
O=P(Nc1cccc(Cl)c1)(Oc1ccccc1)Oc1ccccc1	-5.6*	-5.6	.	.	.
O=C(Cn1ncc2c3ccccc3n(Cc3ccccc3F)c2c1=O)N1CCC2(CC1)OCCO2	i	16*	.	.	.
O=[N+]([O-])c1ccccc1-c1cc(-c2ccccc2)cc(-c2ccccc2)[n+]1Cc1ccccc1Cl	-7.4*	-7.4	.	.	.	Kir21 confirm=22%*;HEK293 ctr=i
Cc1ccc(-c2cc(-c3ccc(C)cc3)[n+](-c3ccc(C(=O)[O-])cc3)c(-c3ccc(C)cc3)c2)cc1	i	.	.	.	.	Kir21 confirm=i;HEK293 ctr=i
Fc1ccc(C(OCCN2CCCC2)c2ccc(F)cc2)cc1	i	2.5	.	.	.
COc1cc2c(cc1OC)C13CCN4CC5=CCOC6CC(=O)N2C1C6C5CC43 (stereo not drawn) (tested in a mixture with another compound)	i	.	.	.	.
COc1ccc(Br)cc1CNCCc1ccc2c(c1)OCO2	i	.	.	.	.
CCOC(=O)c1nsnc1NCCCl	i	0.81	.	.	.
CCN(CC)P(=O)(c1nccn1C)N(CC)CC	i	0.78	.	.	.
COc1ccc(CCNCc2ccc(C)s2)cc1OC	i	1.4	.	.	.
CNC(=O)O/N=C/c1nn(C(=O)C(C)(C)C)cc1Br	i	0.53	.	.	.
Cn1cnnc1Sc1cc(N2CCNCC2)ccc1[N+](=O)[O-]	i	.	.	.	.
CC(NCc1ccc(Cl)cc1)C(O)c1ccccc1 (configuration not stated)	i	.	.	.	.	Kir21 confirm=22%*;HEK293 ctr=73%*
CC(NCc1cccc(Cl)c1Cl)C(O)c1ccccc1 (configuration not stated)	i	.	.	.	.
C=C1C/C(=C/C)C(=O)O[C@@H]2CCN3CC=C(COC(=O)[C@]1(C)O)[C@H]23	i	.	.	.	.
O=C(O)C1C2CC3CC(C2)CC1(n1ncc(N2CCC4(CC2)OCCO4)c(Cl)c1=O)C3 (configuration not stated)	i	.	.	.	.
COc1ccc(CN2CCCC(C(=O)c3sccc3C)C2)cc1O (configuration not stated)	i	0.95	.	.	.	Kir21 confirm=56%*;HEK293 ctr=i
CCOc1cc(C2NCc3ccccc3-n3cccc32)ccc1O (configuration not stated)	i	.	.	.	.
CCOc1c(Cl)cc(CNC(C)C(O)c2ccccc2)cc1OC (configuration not stated)	i	.	.	.	.
CCC1(c2ccc(N)cc2)CCC(=O)NC1=O (configuration not stated)	i	0.38	.	.	.
CCCCCCCSc1cc(OC)c(CCNC)cc1OC	-7.4*	-7.4	-31%*	i	i	KCNQ2 patch conf=i;Kir21 confirm=20%*;HEK293 ctr=i
COc1ccc(CN2CCN(c3ccccc3)CC2)c(C)c1C	i	0.71	.	.	.
CCCCCSc1cc(OC)c(CCN(C)C)cc1OC	i	0.11	.	.	.	Kir21 confirm=45%*;HEK293 ctr=i
O=P(NCc1ccccc1)(Oc1ccccc1)Oc1ccccc1	-6.9*	-6.9	i	i	i
